Most compounds without a hit are left out; they make up all but 3.5% or so of the library.
rCAG RNA binder: r(CAG) repeat RNA binding; TO-PRO-1 dye displacement fluorescence; inhibition, % at 3 µM; hit rate 1.3% among 370,000;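 active means inhibition above the plate cutoff, the mean of all test compounds on that plate plus 3 SD, cut at about 35% in these data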;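 further: 0% = DMSO alone and 100% = 100 µM mitoxantrone as full dye displacement; higher means more dye released from RNA so lower well fluorescence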
UHRF1 MBD2 ctr: human UHRF1 methylated DNA binding inhibitors. UHRF1 binding to methylated oligo, TR-FRET. inhibition, % at 4.4 µM. hit rate 0.75% among 370,000; in the data active means inhibition above about 21%;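 further: UHRF1 SRA domain binding a hemimethylated CpG hairpin DNA probe; 0% = median of test compound wells and 100% = reference inhibitor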
Target sequence (Q96T88 whole entry, looked up, the tested form may be a part): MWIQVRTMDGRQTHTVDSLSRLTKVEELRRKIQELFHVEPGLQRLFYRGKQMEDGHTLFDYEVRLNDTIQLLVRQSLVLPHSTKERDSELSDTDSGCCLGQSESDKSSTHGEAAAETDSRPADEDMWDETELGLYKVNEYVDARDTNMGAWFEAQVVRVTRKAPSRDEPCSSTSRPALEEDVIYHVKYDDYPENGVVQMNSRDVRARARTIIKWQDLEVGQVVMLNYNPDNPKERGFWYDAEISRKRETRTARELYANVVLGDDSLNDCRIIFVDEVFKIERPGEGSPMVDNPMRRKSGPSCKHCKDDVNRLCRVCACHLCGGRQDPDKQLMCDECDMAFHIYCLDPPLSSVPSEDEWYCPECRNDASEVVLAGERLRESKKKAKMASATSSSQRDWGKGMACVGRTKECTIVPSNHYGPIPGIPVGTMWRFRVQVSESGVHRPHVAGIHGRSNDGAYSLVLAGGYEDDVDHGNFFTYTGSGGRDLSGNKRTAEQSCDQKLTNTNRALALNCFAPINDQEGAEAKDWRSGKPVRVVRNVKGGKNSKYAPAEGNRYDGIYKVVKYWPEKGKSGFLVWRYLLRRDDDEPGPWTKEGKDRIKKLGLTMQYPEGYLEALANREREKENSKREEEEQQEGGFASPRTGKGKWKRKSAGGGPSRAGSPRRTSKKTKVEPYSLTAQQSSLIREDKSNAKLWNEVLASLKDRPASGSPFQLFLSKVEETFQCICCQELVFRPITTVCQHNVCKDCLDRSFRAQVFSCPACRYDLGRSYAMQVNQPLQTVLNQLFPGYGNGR
MBD2 inh: MBD2-methylated oligo binding inhibition; Q9UBB5; TR-FRET, MBD2 binding to methylated oligonucleotide; inhibition, % at 4.4 µM; hit rate 0.31% among 370,000; AID 686964; in the data active means inhibition above about 13%
PG9 binder: small molecules binding HIV-1 gp120 antibody PG9 | TR-FRET gp120-PG9 antibody binding | inhibition, % at 6.7 µM | hit rate 0.43% among 360,000; in the data active means inhibition above about 8.5%
DNMT1 inh: blocks human DNA methyltransferase DNMT1 | inhibition (reported as % activation of signal), % at 10 µM | DNMT1 molecular beacon, Hinp1I cleavage, fluorescence | hit rate 0.83% among 360,000; in the data active means inhibition above about 50%
LEDGF integ inh: blocks HIV-1 LEDGF/p75-dependent DNA integration; TR-FRET IN-LEDGF/p75 DNA integration, Eu/Cy5; inhibition, % at 3.7 µM; hit rate 0.64% among 370,000;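 active means inhibition above the screen-wide mean plus 3 SD, cut at about 13% in these data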;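 further: signal is the Cy5 over europium emission ratio at 671 and 618 nm; 0% = plate median of compound wells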
IN multimer act: HIV-1 integrase multimerization activation, counter-screen | shares compounds with LEDGF integ inh | TR-FRET HIV-1 integrase multimerization, biochemical | activation, % at 7.7 µM | hit rate 17% among 2,000 | AID 1053131; in the data active means activation above about 8.9%
TRFRET interf: TR-FRET optical interference, LEDGF/p75 integration counter-screen; shares compounds with LEDGF integ inh; 2,000 tested, under 10 active; inhibition, % at 7.7 µM; TR-FRET optical interference counterscreen, HIV-1 IN multimerization; AID 1053135;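 active means inhibition above the mean over all tested compounds plus 3 SD, which no compound reached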;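 further: 0% = integrase with antibodies and DMSO and 100% = antibodies without integrase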
IN-LEDGF confirm: LEDGF/p75-dependent HIV-1 integration inhibition, confirmation; shares compounds with LEDGF integ inh; TR-FRET LEDGF/p75-dependent HIV-1 integration, biochemical; inhibition, % at 3.7 µM; hit rate 36% among 2,000; in the data active means inhibition above about 14%
An asterisk follows results filed as active; nt = not tested or not shown.

SMILES	rCAG RNA binder	UHRF1 MBD2 ctr	MBD2 inh	PG9 binder	DNMT1 inh	LEDGF integ inh	IN multimer act	TRFRET interf	IN-LEDGF confirm
CCCCn1c(N)c(N(CCOC)C(=O)C2CCN(S(=O)(=O)c3ccc(F)cc3)CC2)c(=O)[nH]c1=O	0.9	0.9	-6.6	-1.6	3.6	5.5	nt	nt	nt
COc1ccc(Cl)cc1NC(=O)CSc1nc(C)cc(C)n1	-6.0	0.3	2.0	-2.1	-0.2	-0.3	nt	nt	nt
CCOc1cccc(-c2cc(=O)[nH][nH]2)c1	7.6	0.3	2.1	-2.0	-17.5	28.6*	1.8	-6.2	3.6
CS(=O)(=O)c1ccc2nc(NC(=O)c3cccc(Cl)c3)sc2c1	6.3	5.6	0.5	-1.4	-17.4	-2.1	nt	nt	nt
Cc1nc(NC(=O)COC(=O)/C=C/c2ccco2)c(Cl)cc1Cl	26.6	19.3	-2.3	-2.1	48.8	32.9*	1.9	-6.7	-0.3
CC(C)(C)OC(=O)C[C@@H]1C/C=C\C[C@H](CC(=O)NCCO)C(=O)N2CCC[C@@H]2COC1=O	1.1	4.0	8.5	0.7	1.1	0.5	nt	nt	nt
COc1cc(C2Nc3ccc4ncccc4c3C3=C2C(=O)CCC3)ccc1O (configuration not stated)	2.5	-8.7	-13.4	-3.9	-10.1	27.2*	2.1	-10.5	-12.8
COC[C@@H]1CCCN1[C@@H]1CS(=O)(=O)N[C@H]1COCc1ccccc1	3.5	-2.1	1.0	1.9	3.6	5.9	nt	nt	nt
CCn1c(SCC(=O)Nc2sc3c(c2C#N)CCCC3)nnc1-c1ccco1	1.2	3.3	-4.3	-1.7	1.5	-1.4	nt	nt	nt
CCN(C(C)=O)c1cnc(C=NNC(N)=S)c2ccccc12	4.8	-5.7	-5.1	2.0	-0.3	1.3	nt	nt	nt
COc1ccccc1C(=O)NCCC(=O)NCC(c1ccco1)N1CCCC1 (configuration not stated)	-0.2	-1.9	2.8	0.7	1.4	0.7	nt	nt	nt
COC(=O)C1CN(C2CC2)CCS(=O)(=O)N1Cc1cn(Cc2ccccc2)nn1 (configuration not stated)	2.0	12.3	12.4	nt	nt	6.9	nt	nt	nt
COC(=O)c1ccc(CN2C(=O)NC(CC(C)C)C2=O)cc1 (configuration not stated)	-4.9	24.5*	0.8	0.7	-1.5	61.2*	-1.3	4.5	-4.2
O=C(c1ccccc1)N1CCN(S(=O)(=O)c2ccccc2)CC1	-1.2	-2.4	4.3	1.6	2.1	44.2*	0.5	-2.4	-4.2
COc1cc2c3nnc(-c4ccc(F)cc4)c-3cn(Cc3ccccc3)c2cc1OC	15.2	3.7	-3.6	1.5	-2.6	31.0*	-1.1	5.3	-4.7
O=C1CC(SC(=S)C2CCCC2=O)C(=O)N1 (configuration not stated)	19.2	53.6*	17.3*	-1.1	68.8*	23.7*	7.4	-37.2	21.9*
O=[N+]([O-])c1cc2ccccc2c(O)c1O	6.9	-4.8	-15.7	-1.6	48.2	17.7*	4.0	-19.9	30.0*
CN(C)c1ccc(N=Cc2nc(-c3ccccc3)oc2O)cc1	0.4	-2.6	-1.3	-9.2	-4.5	-3.3	nt	nt	nt
COC1=CC(=O)C(C2CC(=O)c3c(O)cc(O)cc3O2)=CC1=O (configuration not stated)	19.8	9.1	5.3	-4.2	1.3	45.7*	46.3*	-233.2	23.8*
COC(=O)CCCC1=CC2=C(c3ccccc3)C(=O)C(C)(OC(=O)C3CCCC3)C(=O)C2=CN1C1CC1 (configuration not stated)	10.6	8.1	-2.2	0.6	-4.0	6.6	nt	nt	nt
Cc1nn(-c2ccc(F)cc2)c(Cl)c1/C=N/NC(=O)c1cccs1	1.4	-2.5	3.5	0.9	11.6	1.3	nt	nt	nt
CC1CN(C(=O)COC(=O)Cc2ccc(Cl)cc2)CC(C)O1 (configuration not stated)	-1.0	-3.1	3.0	0.5	2.3	4.8	nt	nt	nt
O=C(/C=C/c1ccco1)Nc1nc(-c2ccccn2)cs1	17.0	4.4	3.2	0.6	29.5	15.7*	2.8	-14.0	16.4*
C(=C\n1nnc2ccccc21)/c1ccc[nH]1	19.1	7.1	6.7	-1.0	40.0	27.0*	4.4	-22.3	37.3*
S=c1[nH]nc(-c2cc(-c3ccccc3)n[nH]2)n1/N=C/c1ccccc1	27.6	-1.5	0.8	0.7	-0.5	-0.5	nt	nt	nt
SMILES	rCAG RNA binder	UHRF1 MBD2 ctr	MBD2 inh	PG9 binder	DNMT1 inh	LEDGF integ inh	IN multimer act	TRFRET interf	IN-LEDGF confirm
CC1(C)CC(=O)C2=C(C1)Oc1ncn(CCCn3ccnc3)c(=N)c1C2c1ccccc1 (configuration not stated)	-5.4	0.9	0.1	-1.7	1.4	88.4*	0.0	-0.1	0.1
Nc1cc(N)cc(C(=O)c2ccccc2)c1	23.1	-4.0	-11.9	-3.5	-21.5	21.1*	1.7	-8.6	-1.0
S=C(Nc1ccc2nsnc2c1)N1CCCCC1	-0.1	5.6	-4.9	-2.8	25.6	16.7*	0.7	-2.4	5.0
O=C(CCn1c(=O)[nH]c2ccccc2c1=O)NCCSCc1ccccc1	-3.5	14.6	-0.5	-0.5	0.7	-3.5	nt	nt	nt
NC(=S)NN=Cc1nccc2c(N)cccc12	6.1	-7.8	-12.2	-13.3	4.0	20.0*	14.9*	-75.3	17.1*
CC(Sc1nnc(C2CC2)n1C1CC1)C(=O)Nc1cccc(S(=O)(=O)N2CCOCC2)c1 (configuration not stated)	1.2	-0.7	0.9	-0.2	2.4	0.9	nt	nt	nt
CC1=C(C(=O)N(C(C)C)C(C)C)CC(CC(=O)NCCN2CCOCC2)C(=O)N1CCCN1CCCC1=O (configuration not stated)	-1.5	7.4	2.0	-1.7	-1.7	3.2	nt	nt	nt
CCCCCCCCN1C(=O)[C@@H](CC(=O)NCc2cccc(C(F)(F)F)c2)C[C@@]2(C(=O)OC)C1=C[C@H](C(C)C)O[C@@H]2C1CC1	13.4	-0.5	-6.2	nt	nt	3.0	nt	nt	nt
COCCn1c(C)cc(C(=O)CSc2nnc3ccccn23)c1C	1.9	2.6	1.9	0.4	-1.0	15.0*	-2.0	10.0	32.9*
Nc1nc(SCc2ccccc2Cl)nc2nc3c(cc12)CCCC3	5.7	1.1	1.5	3.2	0.3	-1.1	nt	nt	nt
CCOC(=O)C1=C(C)N(C)C(=O)NC1c1cc2c(cc1[N+](=O)[O-])OCO2 (configuration not stated)	7.3	8.1	4.7	0.3	41.4	13.8*	10.4*	-37.3	1.9
Clc1ccccc1N=Nc1ccccn1	-9.5	5.2	-0.9	-2.7	-5.0	25.0*	1.3	-4.4	15.7*
O=c1cc(-c2ccc(O)c(O)c2)oc2c(C3O[C@H](CO)[C@@H](O)[C@H](O)[C@H]3O)c(O)cc(O)c12 (some centres not stated)	4.2	-5.5	-0.5	-8.3	12.6	68.4*	81.5*	-410.5	90.1*
O=C(OCC#CCSc1nnc(-c2cccc3ccccc23)o1)C1CCC1	nt	3.1	2.0	nt	nt	-1.7	nt	nt	nt

Source: PubChem (several laboratories)
